# In PubChem BioAssay AID1159580 (chemical genetic matrix, 2015):
# “And” between values parts separate entries of the source, which are not always exact repeats. Equal values may be shown once. Out of some 5,500 compounds screened, about 2,000 (36%) were called active. Roughly 18% stayed inconclusive and do not appear here. The list shows a part of the results. Unmarked numbers belong to inactive results. Rule as the data show it: active = normalized growth mostly below about 0.91 (no sharp cut-off); inconclusive = no clear call, values can overlap the other calls; inactive = mostly above about 0.92.
# Assay: chemical genetic growth profiling, strain panel (AID 1159580);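 also: tested at 20 µM; growth read once vehicle control cultures reached saturation at 30 °C; 1 = growth at the plate median or of vehicle wells; lower values mean less growth of the strain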
# Settings: S. cerevisiae deletion strains, growth OD
# [1] = locus YAL013W, strain DEP1, active compounds read low
# [2] = locus YDR150W, strain NUM1, active compounds read low
# [3] = locus YGR078C, strain PAC10, active compounds read low
# [4] = locus YJR075W, strain HOC1, active compounds read low
# [5] = locus YMR263W, strain SAP30, active compounds read low
# [6] = locus YNL153C, strain GIM3, active compounds read low
# [7] = locus YNL322C, strain KRE1, active compounds read low
# [8] = locus YPL055C, strain LGE1, active compounds read low
# [9] = locus YPL241C, strain CIN2, active compounds read low
# [10] = locus YAL040C, strain CLN3, active compounds read low
# [11] = locus YCL061C, strain MRC1 (second series), active compounds read low
# [12] = locus YDR363W, strain ESC2, active compounds read low
# [13] = locus YER002W, strain NOP16, active compounds read low
# [14] = locus YMR307W, strain GAS1, active compounds read low
# [15] = locus YNL128W, strain TEP1, active compounds read low
# [16] = locus YNL175C, strain NOP13, active compounds read low
# [17] = locus YNL197C, strain WHI3, active compounds read low
# [18] = locus YNL224C, strain SQS1, active compounds read low
# [19] = locus YOR083W, strain WHI5 (second series), active compounds read low
smiles,measurement,setting,value
Clc1ccc(Oc2ccnc3cc(Cl)ccc23)cc1,normalized growth,[1],0.909 (active)
same,normalized growth,"locus YAR019C, strain CDC15, active compounds read low",0.898
same,normalized growth,"locus YBL105C, strain PKC1, active compounds read low",0.923
same,normalized growth,"locus YBR135W, strain CKS1, active compounds read low",0.913
same,normalized growth,"locus YBR136W, strain MEC1, active compounds read low",0.922
same,normalized growth,"locus YBR160W, strain CDC28, active compounds read low",0.918
same,normalized growth,"locus YBR229C, strain ROT2, active compounds read low",0.956
same,normalized growth,"locus YDL017W, strain CDC7, active compounds read low",0.919
same,normalized growth,"locus YDL028C, strain MPS1, active compounds read low",0.926
same,normalized growth,"locus YDL101C, strain DUN1, active compounds read low",0.915 and 0.93
same,normalized growth,"locus YDL108W, strain KIN28, active compounds read low",0.921
same,normalized growth,"locus YDL132W, strain cdc53, active compounds read low",0.91
same,normalized growth,"locus YDL214C, strain PRR2, active compounds read low",0.745
same,normalized growth,"locus YDR052C, strain DBF4, active compounds read low",0.918
same,normalized growth,"locus YDR054C, strain cdc34, active compounds read low",0.894
same,normalized growth,[2],0.943
same,normalized growth,"locus YDR226W, strain ADK1, active compounds read low",0.903
same,normalized growth,"locus YDR477W, strain SNF1, active compounds read low",0.678 (active)
same,normalized growth,"locus YEL061C, strain CIN8, active compounds read low",0.944
same,normalized growth,"locus YER123W, strain YCK3, active compounds read low",0.517 (active)
same,normalized growth,"locus YER133W, strain GLC7, active compounds read low",0.613 (active)
same,normalized growth,"locus YFL009W, strain cdc4, active compounds read low",0.903
same,normalized growth,"locus YFL029C, strain CAK1, active compounds read low",0.898
same,normalized growth,"locus YFR003C, strain YPI1, active compounds read low",0.916
same,normalized growth,"locus YFR019W, strain FAB1, active compounds read low",0.893
same,normalized growth,"locus YFR028C, strain CDC14, active compounds read low",0.908
same,normalized growth,"locus YGR040W, strain KSS1, active compounds read low",0.67 (active)
same,normalized growth,"locus YGR052W, strain FMP48, active compounds read low",0.659
same,normalized growth,[3],0.92 (active)
same,normalized growth,"locus YGR092W, strain DBF2, active compounds read low",0.627
same,normalized growth,"locus YHR030C, strain SLT2, active compounds read low",0.235 (active) and 0.376 (active)
same,normalized growth,"locus YHR079C, strain IRE1, active compounds read low",0.546
same,normalized growth,"locus YHR082C, strain KSP1, active compounds read low",0.626
same,normalized growth,"locus YHR087W, strain rtc3, active compounds read low",0.923
same,normalized growth,"locus YHR205W, strain SCH9, active compounds read low",0.704
same,normalized growth,"locus YIL147C, strain SLN1, active compounds read low",0.924
same,normalized growth,"locus YJL095W, strain BCK1, active compounds read low",0.49 (active)
same,normalized growth,"locus YJL128C, strain PBS2, active compounds read low",0.865
same,normalized growth,"locus YJL157C, strain FAR1, active compounds read low",0.683 (active)
same,normalized growth,"locus YJR016C, strain ILV3, active compounds read low",0.914
same,normalized growth,"locus YJR043C, strain POL32, active compounds read low",0.964
same,normalized growth,"locus YJR066W, strain TOR1 (second series), active compounds read low",0.684
same,normalized growth,"locus YJR066W, strain TOR1, active compounds read low",0.544
same,normalized growth,[4],0.804 (active)
same,normalized growth,"locus YKL048C, strain ELM1, active compounds read low",0.888
same,normalized growth,"locus YKL067W, strain YNK1, active compounds read low",0.735
same,normalized growth,"locus YKL101W, strain HSL1, active compounds read low",0.772
same,normalized growth,"locus YKL193C, strain SDS22, active compounds read low",0.911
same,normalized growth,"locus YKL203C, strain TOR2, active compounds read low",0.68 (active)
same,normalized growth,"locus YLR039C, strain RIC1, active compounds read low",0.779 (active)
same,normalized growth,"locus YLR058C, strain SHM2 (second series), active compounds read low",0.951
same,normalized growth,"locus YLR085C, strain ARP6, active compounds read low",0.499 (active)
same,normalized growth,"locus YLR113W, strain HOG1, active compounds read low",0.379 (active)
same,normalized growth,"locus YLR133W, strain CKI1, active compounds read low",0.772
same,normalized growth,"locus YLR262C, strain YPT6, active compounds read low",0.817
same,normalized growth,"locus YLR403W, strain SFP1, active compounds read low",0.675
same,normalized growth,"locus YML070W, strain DAK1, active compounds read low",0.681
same,normalized growth,"locus YML094W, strain GIM5, active compounds read low",0.994
same,normalized growth,"locus YMR001C, strain CDC5, active compounds read low",0.908
same,normalized growth,"locus YMR205C, strain PFK2 (second series), active compounds read low",0.742 (active)
same,normalized growth,"locus YMR219W, strain ESC1, active compounds read low",0.948
same,normalized growth,[5],0.945
same,normalized growth,"locus YMR277W, strain FCP1, active compounds read low",0.915
same,normalized growth,"locus YNL006W, strain LST8, active compounds read low",0.92
same,normalized growth,"locus YNL020C, strain ARK1, active compounds read low",0.762
same,normalized growth,[6],0.98
same,normalized growth,"locus YNL161W, strain CBK1, active compounds read low",0.897 (active)
same,normalized growth,"locus YNL183C, strain NPR1, active compounds read low",0.456 (active)
same,normalized growth,"locus YNL207W, strain RIO2, active compounds read low",0.906
same,normalized growth,"locus YNL222W, strain SSU72, active compounds read low",0.916
same,normalized growth,"locus YNL298W, strain CLA4 (second series), active compounds read low",0.924
same,normalized growth,"locus YNL307C, strain MCK1 (second series), active compounds read low",0.701
same,normalized growth,[7],0.947
same,normalized growth,"locus YNR030W, strain Alg12, active compounds read low",0.802 (active)
same,normalized growth,"locus YOL078W, strain AVO1, active compounds read low",0.904
same,normalized growth,"locus YOL136C, strain PFK27, active compounds read low",0.668 (active)
same,normalized growth,"locus YOR061W, strain CKA2, active compounds read low",0.792
same,normalized growth,"locus YOR119C, strain RIO1, active compounds read low",0.684 (active)
same,normalized growth,"locus YOR231W, strain MKK1, active compounds read low",0.489 (active)
same,normalized growth,"locus YOR329C, strain SCD5, active compounds read low",0.912
same,normalized growth,"locus YPL031C, strain PHO85, active compounds read low",0.599 (active)
same,normalized growth,[8],0.887
same,normalized growth,"locus YPL153C, strain RAD53, active compounds read low",0.659 (active)
same,normalized growth,"locus YPL204W, strain HRR25, active compounds read low",0.598 (active)
same,normalized growth,"locus YPL209C, strain IPL1, active compounds read low",0.918
same,normalized growth,[9],0.638 (active)
same,normalized growth,"locus YPL256C, strain CLN2, active compounds read low",0.447 (active)
same,normalized growth,"locus YPR025C, strain CCL1, active compounds read low",0.914
same,normalized growth,"locus YPR106W, strain ISR1, active compounds read low",0.896
same,normalized growth,"locus YPR111W, strain DBF20, active compounds read low",0.89
same,normalized growth,"locus YPR135W, strain CTF4, active compounds read low",0.325 (active)
same,normalized growth,"strain NNK1, active compounds read low",0.88 (active)
same,normalized growth,"strain TSCII, active compounds read low",0.9
C[C@@H](Oc1ccc(Oc2cnc3ccc(Cl)cc3n2)cc1)C(=O)O,normalized growth,[1],1.04
same,normalized growth,[10],1.04
same,normalized growth,[11],1
same,normalized growth,[12],1.01
same,normalized growth,[13],0.995
same,normalized growth,[3],1.01
same,normalized growth,"locus YGR229C, strain SMI1, active compounds read low",1.02
same,normalized growth,[4],1
same,normalized growth,[5],1.01
same,normalized growth,[14],0.983
same,normalized growth,[15],0.996
same,normalized growth,[16],0.984
same,normalized growth,[17],0.996
same,normalized growth,[18],0.997
same,normalized growth,[7],1
same,normalized growth,[19],1
same,normalized growth,[9],1
Clc1cnc(Oc2ccc(Oc3ncc(Cl)cc3Cl)cc2)c(Cl)c1,normalized growth,[1],1.03
same,normalized growth,[10],1.01
same,normalized growth,[11],1.01
same,normalized growth,[2],1.01
same,normalized growth,[12],1.03
same,normalized growth,[13],0.995
same,normalized growth,[14],1.02
same,normalized growth,[15],1.01
same,normalized growth,[6],1
same,normalized growth,[16],1
same,normalized growth,[17],1.02
same,normalized growth,[18],1.02
same,normalized growth,[19],1.06
same,normalized growth,[8],1.04
same,normalized growth,[9],1.01
